Test [1] deals with Transcription factor E2F1 (Homo sapiens) (UniProt Q01094). Kind of test: ATG_E2F_CIS: Attagene CIS-FACTORIAL HepG2 Assay for human E2F Transcription Factor 1 (AID 2282935). The settings on record: HepG2 Attagene cis-reporter, E2F reporter RNA transcripts; actives raise or lower the signal. A digest of the protocol: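 First, HepG2 cells were transfected with reporter transcription units. Next, they were dosed for 24 h. Then RNA was isolated, converted to cDNA, PCR-amplified, FAM-labeled, HpaI-digested and analyzed by capillary electrophoresis.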

Test [2] can be described thus: ATG_E_Box_CIS: Attagene CIS-FACTORIAL HepG2 Assay for human Enhancer Box (E-box) (AID 2282936). The following applies: HepG2 E-box cis-reporter transcription, actives raise or lower the signal. In short, it runs like this: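 Endogenous transcription factor activity was sensed in human HepG2 liver cells through transfected cis-promoter reporter units. After 24 h of dosing, total RNA was reverse-transcribed and reporter cDNA resolved by capillary electrophoresis.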

The nature of test [3]: ATG_M_61_CIS: Attagene CIS-FACTORIAL HepG2 Assay for M61 Transcription Factor (Internal Marker) (AID 2282937). The settings on record: HepG2 Attagene CIS-FACTORIAL M61 internal marker reporter; actives raise or lower the signal. A digest of the protocol:
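HepG2 cells transiently transfected with multiplexed cis-promoter reporter units reporting endogenous transcription factor activity, measured 24 h after dosing. Reporter mRNA quantified by RT-PCR and capillary electrophoresis; bidirectional fit against DMSO baseline.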

A short description of test [4]: ATG_EGR_CIS: Attagene CIS-FACTORIAL HepG2 Assay for human Early Growth Response 1 (EGR1) (AID 2282938). The following applies: HepG2 Attagene CIS-FACTORIAL EGR reporter mRNA; actives raise or lower the signal. In short, it runs like this:
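HepG2 cells transiently transfected with cis-element-driven multiplexed reporter units, dosed for 24 h. EGR1-element reporter mRNA quantified by RT-PCR, 6-FAM labelling, HpaI digestion and capillary electrophoresis; bidirectional fit versus DMSO.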

Test [5] can be described thus: ATG_ERE_CIS: Attagene CIS-FACTORIAL HepG2 Assay for Estrogen Response Element (ERE) (AID 2282940). The following applies: HepG2 ERE cis-reporter, Attagene RNA transcript; actives raise or lower the signal. A digest of the protocol:
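Fluorescence of capillary-separated, FAM-labelled reporter cDNA fragments indicates reporter mRNA levels in HepG2 cells exposed to chemicals for 24 h. Transient transfection with cis-regulated units; data fitted in both directions against DMSO.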

A short description of test [6]: ATG_Ets_CIS: Attagene CIS-FACTORIAL HepG2 Assay for human Erythroblast Transformation Specific (ETS) (AID 2282941). The settings on record: HepG2 ETS cis-reporter transcription, actives raise or lower the signal. A digest of the protocol: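 RT-PCR/capillary electrophoresis fluorescence read-out of reporter mRNA; HepG2 transient multi-reporter transfection; 24 h compound exposure; gain or loss of signal fitted bidirectionally relative to DMSO.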

A short description of test [7]: ATG_FoxO_CIS: Attagene CIS-FACTORIAL HepG2 Assay for human Forkhead box O (FoxO) (AID 2282943). The settings on record: HepG2 Attagene cis-reporter, FoxO element, mRNA; actives raise or lower the signal. A digest of the protocol: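 Values reflect reporter mRNA induction or loss in HepG2 cells 24 h post-dosing, fitted bidirectionally with DMSO as negative control and baseline. Detection used RT-PCR and fluorescence capillary electrophoresis.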

Test [8] deals with Hepatocyte nuclear factor 3-beta (Homo sapiens) (UniProt Q9Y261). Kind of test: ATG_FoxA2_CIS: Attagene CIS-FACTORIAL HepG2 Assay for human Forkhead box A2 (FOXA2) (AID 2282942). The settings on record: HepG2 cis-reporter transcription factor activity, 24 h; actives raise or lower the signal. In short, it runs like this:
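HepG2 transiently transfected with a multiplexed cis-promoter reporter library read endogenous FOXA2 activity. After 24 h compound exposure, reporter mRNA was quantified by RT-PCR, HpaI digestion and capillary electrophoresis. Bidirectional fit against DMSO.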

Test [9] in a line: ATG_GATA_CIS: Attagene CIS-FACTORIAL HepG2 Assay for human GATA Binding Protein (AID 2282944). The following applies: HepG2 GATA cis-element reporter, Attagene multiplex mRNA; actives raise or lower the signal. In short, it runs like this:
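After transfecting HepG2 cells with multiple cis-regulated reporter units, chemicals are dosed for 24 h; isolated RNA undergoes RT-PCR and fluorescent labeling before capillary electrophoresis, with activity expressed against DMSO.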

Test [10] can be described thus: ATG_M_19_CIS: Attagene CIS-FACTORIAL HepG2 Assay for M19 Transcription Factor (Internal Marker) (AID 2282939). The settings on record: HepG2 Attagene CIS-FACTORIAL M19 internal marker reporter; actives raise or lower the signal. In short, it runs like this:
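Signals come from fluorescence of labelled reporter-specific PCR fragments resolved by capillary electrophoresis, following 24 h treatment of HepG2 cells transfected with cis-promoter reporter units; activity was fitted in both directions relative to DMSO.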

Structures are written as SMILES. Calls of active or inactive are those of the source. Rule for the calls: active = hit-call score of the fitted dose curve at least 0.9, where 1 is the maximum; inactive = score below 0.9.

What is called AC50 is the concentration at which the activity in the assay is half-maximal.

Chain of Transcription factor E2F1 (Homo sapiens) (Q01094 whole entry, looked up): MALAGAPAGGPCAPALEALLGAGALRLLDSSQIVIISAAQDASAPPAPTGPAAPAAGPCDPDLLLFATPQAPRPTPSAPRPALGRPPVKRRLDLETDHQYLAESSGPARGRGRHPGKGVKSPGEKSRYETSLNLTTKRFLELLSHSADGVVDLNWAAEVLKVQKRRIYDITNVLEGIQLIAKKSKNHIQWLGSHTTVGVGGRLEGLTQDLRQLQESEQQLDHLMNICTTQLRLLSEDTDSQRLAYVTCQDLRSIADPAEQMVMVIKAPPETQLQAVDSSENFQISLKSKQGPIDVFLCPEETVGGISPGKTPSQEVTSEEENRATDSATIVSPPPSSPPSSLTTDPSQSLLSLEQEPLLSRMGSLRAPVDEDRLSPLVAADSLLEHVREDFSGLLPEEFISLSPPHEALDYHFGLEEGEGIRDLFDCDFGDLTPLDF
Chain of Hepatocyte nuclear factor 3-beta (Homo sapiens) (Q9Y261 whole entry, looked up): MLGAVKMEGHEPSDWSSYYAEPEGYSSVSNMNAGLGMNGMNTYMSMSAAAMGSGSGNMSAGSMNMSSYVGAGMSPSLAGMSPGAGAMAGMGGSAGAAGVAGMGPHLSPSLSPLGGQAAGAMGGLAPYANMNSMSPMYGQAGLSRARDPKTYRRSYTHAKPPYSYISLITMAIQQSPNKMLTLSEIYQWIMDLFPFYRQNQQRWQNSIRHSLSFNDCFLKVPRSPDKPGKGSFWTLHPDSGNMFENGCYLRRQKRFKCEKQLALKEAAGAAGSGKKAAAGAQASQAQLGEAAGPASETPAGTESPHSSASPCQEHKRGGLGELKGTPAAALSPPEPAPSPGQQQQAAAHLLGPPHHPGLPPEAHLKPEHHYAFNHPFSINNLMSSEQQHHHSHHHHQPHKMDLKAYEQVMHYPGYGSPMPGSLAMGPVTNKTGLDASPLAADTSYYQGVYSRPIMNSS

On to `CC1(C)CC(=O)CC(C)(C)N1`, for which the compound was classed as inactive in test [1], in test [2], in [3], in [4], in test [5] and in [6]. Besides, the call in test [7] was inactive.
With `CN(C)CCC=C1c2ccccc2CCc2ccccc21`, the compound was classed as inactive in test [1], in test [2], in [3], in [5], in [6] and in [8]. Besides, in test [4], the AC50 is 41 µM (active).
As to `COC(=O)c1cccc(C(=O)OC)c1`, the outcome in [1], in [2], in test [3], in test [4], in test [5] and in [8] was inactive. The outcome in test [7] and in test [9] was inactive.
Consider `Cc1cc(O)c(C)c(C)c1O`, for which the result in [1], in test [3], in [4], in test [10], in test [5] and in test [6] was inactive. Moreover, the call in test [8] and in [7] was inactive.
Turning to `CC(C)CCCC(C)(C)O`, the compound was called inactive in [1], in test [2], in [3], in test [4], in [10] and in [8]. Also, the result in [7] and in test [9] was inactive.
Turning to `CCCCCCCCCCCCN1CCOCC1`, the outcome in test [1], in test [2], in test [3], in test [4], in test [10] and in [8] was inactive. The compound was called inactive in test [7] and in test [9].
For `CCCC[N+](C)(CCCC)CCCC`, the outcome in test [1], in test [2], in test [3], in test [4], in test [5] and in test [8] was inactive. For the same compound, the call in test [9] was inactive.
With `N#CCCNCCC#N`, the compound was classed as inactive in test [1], in [2], in test [3], in [4], in test [7] and in test [9].
As to `CCCC1CCC(=O)CC1`, the outcome in test [1], in test [2], in test [3], in test [4], in test [5] and in [6] was inactive. In addition, the call in test [8], in [7] and in [9] was inactive.
Take `CC(C)COC(=O)c1ccccc1O`: the compound was called inactive in [1], in test [2], in [3], in test [4], in [5] and in [6]. Moreover, the call in test [8], in test [7] and in [9] was inactive.
Turning to `CC(C)C(=O)c1ccccc1`, the compound was called inactive in test [1], in test [2], in test [3], in [4], in test [6] and in test [8]. For the same compound, the compound was called inactive in test [7] and in [9]. The AC50 in test [5] is 0.5 µM (active).
`CN(C)C(=O)Nc1ccccc1`: the compound was called inactive in test [1], in test [2], in test [3], in test [4], in test [5] and in test [6]. Moreover, the outcome in test [8], in test [7] and in [9] was inactive.
Consider `Nc1ccc(N)c([N+](=O)[O-])c1`, for which the compound was classed as inactive in test [1], in [2], in test [3], in test [4], in test [6] and in test [8]. In test [7], the result was inactive.
Consider `CC1=CC(O)CC(C)(C)C1` (configuration not stated), for which the compound was classed as inactive in [1], in [2], in test [3], in test [4], in [10] and in test [7]. Besides, the compound was classed as inactive in [9].
Take `Nc1cc([N+](=O)[O-])ccc1C(=O)O`: the compound was classed as inactive in [1], in [2], in test [3], in test [4], in test [8] and in test [7]. The result in test [9] was inactive.
With `CCCCOCC(C)OCC(C)O` (configuration not stated), the result in test [1], in test [2], in [3], in test [4], in test [5] and in test [6] was inactive. Moreover, the call in test [8] and in [7] was inactive.
Regarding `CCC(C)(C)C1CCC(OC)CC1` (configuration not stated), the compound was called inactive in [1], in [2], in test [3], in [4], in test [5] and in [6]. Also, the compound was classed as inactive in [8] and in test [7].
`CC(C)(C)c1ccc(S)cc1`: the outcome in test [1], in test [2], in test [3], in test [4], in test [6] and in [8] was inactive. In addition, the compound was called inactive in [7] and in test [9].
As to `O=C(O)c1ccc(C(=O)O)c(C(=O)O)c1`, the compound was classed as inactive in test [1], in test [3], in test [4], in [5], in test [6] and in test [8]. Also, the compound was called inactive in test [7] and in test [9].
Consider `NC(N)=S`, for which the result in [1], in [3], in test [4], in test [5], in test [6] and in test [8] was inactive. Also, the compound was classed as inactive in test [7].
On to `C=CC(C)(CCC=C(C)C)OC(=O)CC` (configuration not stated), for which the compound was called inactive in test [1], in test [3], in test [4], in [10], in [5] and in test [6]. Moreover, the outcome in [8], in [7] and in test [9] was inactive.
With `CCCc1ccc(O)cc1`, the compound was classed as inactive in [1], in [3], in test [4], in test [10], in [6] and in test [8]. Also, the call in [7] and in test [9] was inactive.

The values are drawn from PubChem BioAssay (EPA / NIEHS).
